Screens as filed in PubChem.
Shown are actives, neighbours in structure and some others; about 11% of the full set was active somewhere.
IMPase cell inh: IMPase inhibition in cells | 120,000 tested, under 10 active | CHO-M1 cells, IP1 accumulation, HTRF TR-FRET ratio | inhibition (IP1 accumulation), % at 46.1 µM | P97697; active means well fitted curve in the direction sought with a large enough effect in the signal ratio, not every such curve was filed as active; inconclusive means small, poorly fitted or top-dose-only effect, or a change in a side signal; inactive means no such curve, though single readings can be large or run the other way; the % refers to the signal ratio;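 further: cells stimulated with carbachol in lithium chloride buffer; plate controls were DMSO basal wells for no effect and reference inhibitor wells for full effect; higher means more IMPase inhibition seen as more IP1 and lower FRET ratio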
Target sequence (P97697 whole entry, looked up): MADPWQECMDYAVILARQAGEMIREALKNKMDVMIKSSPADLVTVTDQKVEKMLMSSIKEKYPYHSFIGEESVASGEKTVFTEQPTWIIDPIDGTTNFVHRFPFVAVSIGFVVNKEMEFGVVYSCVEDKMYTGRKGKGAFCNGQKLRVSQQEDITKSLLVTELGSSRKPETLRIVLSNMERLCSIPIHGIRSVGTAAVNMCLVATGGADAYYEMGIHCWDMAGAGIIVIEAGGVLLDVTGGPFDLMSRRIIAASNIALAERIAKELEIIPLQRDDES
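Seeded CHO-M1 cells were dosed with compound at up to 46 uM, stimulated with carbachol for 30 min, then lysed in IP-One detection reagents. Higher IP1 lowers the TR-FRET signal.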
HPGD inh: HPGD (human) dehydrogenase inhibition; P15428; Potency, µM, inactives show at the highest dose activity change, negative = inhibition, actives largely listed as inhibitors; 150,000 tested, 4.3% active; purified HPGD, NADH fluorescence kinetic, PGE2 substrate; active means well fitted inhibition curve with a large enough effect, not every such curve was filed as active; inconclusive means small, poorly fitted or top-dose-only effect, or another doubt; inactive means no such curve, though single readings can be large or run the other way; further: potency means the concentration at half of the fitted maximal effect
Target sequence (P15428 whole entry, looked up): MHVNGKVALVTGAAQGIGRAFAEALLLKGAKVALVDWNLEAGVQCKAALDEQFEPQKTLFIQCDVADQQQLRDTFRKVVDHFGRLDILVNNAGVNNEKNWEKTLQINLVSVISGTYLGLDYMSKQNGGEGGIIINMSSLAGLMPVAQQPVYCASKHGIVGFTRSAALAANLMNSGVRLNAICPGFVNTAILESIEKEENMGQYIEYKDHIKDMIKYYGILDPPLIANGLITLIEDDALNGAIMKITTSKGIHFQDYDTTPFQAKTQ
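20 nM HPGD preincubated 15 min at room temperature with compound in 50 mM Tris-HCl pH 8, 0.01% Tween 20. Started with 1 mM NAD+ and 30 uM prostaglandin E2; NADH fluorescence (360/450 nm) read 5 times over 30-s intervals, last minus first.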
ALDH1A1 inh: blocks purified human ALDH1A1 activity. P00352. Purified ALDH1A1, NADH fluorescence, propionaldehyde substrate. Potency, µM (highest dose often 75.3 µM), without a hit: top-dose activity, negative = inhibition, most hits filed as inhibitors. 220,000 tested, 7.3% active. AID 1030; active means well fitted inhibition curve with a large enough effect, not every such curve was filed as active; inconclusive means small, poorly fitted or top-dose-only effect, or another doubt; inactive means no such curve, though single readings can be large or run the other way;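 further: potency means the concentration at half of the fitted maximal effect; plate controls were no enzyme wells and a reference inhibitor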
PNC inhibitor: inhibitors of perinucleolar compartment assembly; PC3M PTB-GFP, PNC prevalence imaging, 16 h; active compounds read low; activity change (PNC), negative = inhibition, % at 10 µM; 140,000 tested, 3.1% active;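 active means readout at or below -70, meaning at least 70% loss of cells showing the perinucleolar compartment, a nuclear body marking cancer cells; inconclusive means readout between -30 and a set limit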;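 further: plate controls were DMSO wells for no effect and camptothecin positive control wells for full effect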
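Compounds are pinned in duplicate onto adhered PC3M cells stably expressing GFP-tagged PTB and incubated 16 h at 37 C. Cells are then fixed, nuclei stained with Hoechst, and PNC-positive cells counted.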
IMPase Li cell: membrane-permeable IMPase blocker, potentiated with lithium; Potency, µM (highest dose often 59.4 µM), inactives show top-dose activity, negative = IMPase inhibition, usual class: inhibitors; AID 1457; CHO-M1 cells, IP1 TR-FRET (IP-One), carbachol + lithium; 210,000 tested, 0.35% active;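 further: IP1 builds up when IMPase is blocked and the TR-FRET signal falls; potency means the concentration at half of the fitted maximal effect; plate controls were basal vehicle for no effect and high inhibitor control for full effect; nearly all actives have a fitted effect of over 50% in size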
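Test compounds were applied to CHO-M1 cells previously cultured for 16–30 h at 2000 per well. A small lithium amount accompanied them; after 30 min at 37C, IP1 was quantified by TR-FRET.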
NPSR antag: antagonists of human neuropeptide S receptor cAMP signaling; CHO-NPSR cells, cAMP TR-FRET, antagonist mode; Potency, µM (highest dose often 38.3 µM), for the others: at the top dose activity change, negative = inhibition, hits mostly inhibitors; 220,000 tested, 1% active; further: potency means the concentration at half of the fitted maximal effect; nearly all actives have a fitted effect of over 50% in size
Numbers without * were called inactive; ? = inconclusive; · = not tested or not shown; [ ] = dose if it differs, or a comment. Unless noted, the call rests on the fitted dose curve; in most records, active means well fitted curve in the direction sought with a large enough effect; inconclusive means small, poorly fitted or top-dose-only effect, or another doubt; inactive means no such curve, though single readings can be large; an effect the other way counts as inactive or inconclusive. Unless noted, on the % scale 0 is the no-effect control and ±100 the full control effect.

SMILES	IMPase cell inh	HPGD inh	ALDH1A1 inh	PNC inhibitor	IMPase Li cell	NPSR antag
CC(C)c1[nH]nc2c1C(c1cccnc1)C(C#N)=C(N)O2 (stereo not drawn)	-4.4	-0.3%	8.91µM*	32.1	-6.5%[38.3 µM]	8.5%[46.1 µM]
COc1ccc(-c2nnn(CC(=O)N(Cc3cccs3)C(C)C(=O)NC3CCCC3)n2)cc1OC (stereo not drawn)	5.3	-7.7%	-6.4%	-2.0	17.4%[38.3 µM]	-21.2%[46.1 µM]
Nc1c(C(=O)Nc2cccc(Cl)c2Cl)sc2nc(-c3cccnc3)ccc12	1.4	-3.3%	13.6%	?	-4.1%	16.5%
COc1ccc(C(=O)NC(=S)Nc2ccc([N+](=O)[O-])cc2C)cc1OC	4.5[1.84 µM]	-11.9%	14.1µM*	33.3	13.8%[38.3 µM]	-3.2%[46.1 µM]
Cc1[nH]c2ccccc2c1C(Nc1nccs1)c1ccncc1 (stereo not drawn)	0.0	-7.8%	4.1%	1.1	5.7%	-23.8%[46.1 µM]
CC(=O)NC1C(=O)N(CCc2ccccc2)c2ccccc21 (stereo not drawn)	5.0	-2.9%	?	-29.9	2.0%[38.3 µM]	-6.9%[46.1 µM]
CC1CCCCN1S(=O)(=O)c1ccc(N(C(=O)c2cnccn2)C(C(=O)NC2CCCC2)c2cccs2)cc1 (stereo not drawn)	·	-6.5%	3.98µM*	?	-2.0%	0.8%
CCOc1ccc(-c2nnc(-c3ccccc3)n2-c2ccccc2)cc1	1.4[1.84 µM]	?	-1.4%	-5.4	38.3%[38.3 µM]	-4.1%[46.1 µM]
Cc1nn(CCCC(=O)Nc2sc3c(c2C#N)CCC3)c(C)c1[N+](=O)[O-]	6.8	22.4µM*	2.51µM*	2.5	17.4%[38.3 µM]	-26.7%[46.1 µM]
Cc1cc(-c2nnc(-c3ccccc3)c(-c3ccccc3)n2)c(C)o1	-7.6	?	6.31µM*	-4.0	12.6%[38.3 µM]	?
O=C(N/N=C/c1ccncc1)c1nn(Cc2ccccc2)c(=O)c2ccccc12	·	·	-11.2%	·	0.3%	-5.1%
Cc1nc2ccc(Cl)cn2c1C(=O)NN	·	·	2µM*	·	3.5%	-18.1%
S=C(NCc1cccs1)Nc1ccccc1	·	12.6µM*	?	40.3	-0.2%	5.3%
O=C(Cn1c(=O)n(CC(=O)NCc2ccccc2)c2ccccc21)NCc1ccccc1	2.8	-9.8%	2.6%	3.9	-2.2%	-2.3%[46.1 µM]
O=C1/C(=C/C=C/c2ccccc2)Oc2c1ccc(O)c2CN1CCN(CCO)CC1	·	·	·	·	·	-52.6%
O=C(Oc1ccccc1)c1ccc2nsnc2c1	1.5	-5.5%	3.98µM*	5.2	-2.1%	-11.2%[46.1 µM]
O=C(NCCCO)c1ccc(CSc2nc3ccccc3[nH]2)cc1	·	·	-10.8%	·	8.4%	-16.3%
COc1cccc(-c2cncnc2NCCN2CCOCC2)c1	·	·	-2.8%	·	-1.0%	·
CCN1CCN(c2cc(N3CCc4ccccc4C3)c(F)cc2[N+](=O)[O-])CC1	-4.2	·	7.0%	-20.4	·	27.8%[46.1 µM]
O=[N+]([O-])c1cccc(/C=N/n2c(C3CCCCC3)n[nH]c2=S)c1	4.4	2.51µM*	-10.2%	20.2	12.6%	-22.1%
CCN(CC)S(=O)(=O)c1cccc(-c2n[nH]c(=S)n2/N=C/c2ccc(Br)cc2)c1	·	14.1µM*	-16.3%	-20.5	-3.2%	-44.2%
Cc1ccc(CNC(=O)COc2ccc(C(=O)c3ccc(F)cc3)cc2)cc1	-6.1	39.8µM*	?	-20.3	1.1%	-0.5%[46.1 µM]
Cc1cc2oc(=O)cc(-c3ccccc3)c2c(C)c1-c1cccc(N)c1	·	-12.7%	25.1µM*	·	12.4%	·
CN1C(=O)/C(=C/c2ccc(-c3ccccc3[N+](=O)[O-])o2)SC1=Nc1ccc(Cl)c(C(=O)O)c1	0.2	14.1µM*	12.6µM*	?	-0.9%	-20.9%
O=C(C1=C(O)C(=O)N(CCN2CCOCC2)C1c1ccccn1)c1cccs1 (stereo not drawn)	4.4	-5.0%	18.9µM*	30.4	15.1%[38.3 µM]	-8.2%[46.1 µM]
SMILES	IMPase cell inh	HPGD inh	ALDH1A1 inh	PNC inhibitor	IMPase Li cell	NPSR antag
COc1ccccc1/C=C/C(=O)OCC(=O)NCc1ccco1	1.0	?	?	-13.2	-3.6%	25.5%
CC(=O)C1=C(C)NC(SCc2cccc3ccccc23)=C(C#N)C1c1ccco1 (stereo not drawn)	22.2	?	?	5.7	13.5%	-43.1%
COc1ccc(/C=C2/C(=N)N3C(=NC2=O)Sc2cc(S(C)(=O)=O)ccc23)cc1OC	·	·	·	·	·	-13.2%
Cc1ccc(-c2nc3ccccc3c(=O)n2NC(=S)N(C)C)cc1	·	28.2µM*	?	33.8	-0.7%	12.3%
CCCN1CCN(C(c2cc3cc(OCC)ccc3[nH]c2=O)c2nnnn2C2CCCCC2)CC1 (stereo not drawn)	-7.5	?	?	-2.1	14.4%[38.3 µM]	-7.3%[46.1 µM]
O=C(CSC1CCCCC1)Nc1ccccc1Br	·	17.8µM*	1.1%	?	5.4%	-15.0%
CC(=O)Nc1ccc(S(=O)(=O)Oc2ccc(C(=S)N3CCC(O)CC3)cc2)cc1	·	31.6µM*	3.6%	22.9	-4.4%	5.8%
CC(Sc1ccc2ccccc2n1)C(=O)O (stereo not drawn)	?	?	?	2.4	8.91µM*	?
Cc1nn(C)c(C)c1S(=O)(=O)N(CC(=O)N1CCc2ccccc2C1)c1ccc(C(C)C)cc1	6.4	-4.9%	11.2µM*	32.0	4.4%[38.3 µM]	?
CCOc1cccc(/C(O)=C2/C(=O)C(=O)N(CCN3CCOCC3)C2c2cccnc2)c1 (stereo not drawn)	-2.0	-7.1%	?	?	1.6%[38.3 µM]	4.0%[46.1 µM]
COc1ccc(C(C)=O)cc1COC(=O)c1ccc(OCc2c(C)noc2C)cc1	10.6	-12.1%	7.94µM*	45.1	?	29.2%[46.1 µM]
CCOC(=O)c1n[nH]n(-c2cc(Cl)cc(Cl)c2)c1=O	·	·	7.9%	·	·	-16.1%
COCCCNCCOc1ccc(C(C)(C)c2ccccc2)cc1	·	3.5%	5.4%	-1.9	17.1%	7.8%
Clc1nc2ccccc2cc1/C=N/Nc1nc2ccccc2[nH]1	·	-2.8%	-2.2%	10.0	-1.8%	2.5%
Cc1cc(O)ccc1N/C=C1\CCCC1=O	·	?	12.6µM*	-2.8	15.8%	9.5%
CCOC(=O)c1cc(-c2ccc(C#N)cc2)nc2c1c(C)nn2CCC#N	3.2	?	?	-111.3*	?	-8.3%[46.1 µM]
Cc1ccc(C)c(O)c1	·	-2.6%	7.3%	·	-10.6%	·
O=C(O)c1ccc(Sc2nnc(-c3cccc(Br)c3)o2)c([N+](=O)[O-])c1	-9.0	14.1µM*	15.1%	17.8	20.5%[38.3 µM]	?
O=C(c1ccc(S(=O)(=O)Cc2cc(F)ccc2F)c([N+](=O)[O-])c1)N1CCCCC1	18.7	14.1µM*	8.91µM*	-29.4	20.2%	13.4%
CCOC(=O)Cn1nnnc1CN(Cc1cccs1)Cc1cc2cc(C)cc(C)c2[nH]c1=O	8.5	?	?	-3.1	2.9%[38.3 µM]	?
CC(C)Oc1cc(O)c2c(c1)OCC=C2CCC(=O)O	·	-6.5%	-1.8%[13.5 µM]	·	7.6%	·
CC(C(=O)NCc1ccco1)c1ccc([N+](=O)[O-])cc1 (stereo not drawn)	·	·	5.5%	·	-2.1%	3.6%
NS(=O)(=O)c1ccc(NC(=S)NCc2cccs2)cc1	·	·	?	·	5.4%	0.2%
O=C(N/N=C/c1cccc([N+](=O)[O-])c1)c1ccc2nc[nH]c2c1	-8.4	-22.9%	11.2µM*	?	36.2%[38.3 µM]	-4.2%[46.1 µM]
CC(C)CC(NC(=O)C1CCC(C)CC1)C(=O)NCc1ccco1 (stereo not drawn)	·	·	6.9%	·	14.1%	8.2%
